TDP1 cell CPT – DT40-hTDP1 cell growth loss with CPT; Potency, µM (doses to about 46.2 µM), inactives show at the top dose activity change, negative = growth inhibition, most hits filed as inhibitors; 12% of 420,000 active; chicken DT40 Tdp1-/-;hTDP1 cells + 20 nM CPT, ATP luminescence, 48 h; also: nearly all actives have a fitted effect of over 55% in size
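Chicken DT40 Tdp1-/- cells complemented with human TDP1, 400 cells/well, exposed to compounds plus 20 nM camptothecin for at least 48 h at 37 C; viability read as ATP content by CellTiter-Glo luminescence.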
VP16 counter – Gal4-VP16 reporter inhibition counter-screen | Potency, µM (highest dose often 53.6 µM), without a hit: at the top dose activity, negative = inhibition, most hits filed as inhibitors | 3.5% of 310,000 active | Drosophila S2 Gal4-VP16 UAS-luciferase, luminescence, 20 h | AID 2546;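 also: Gal4-VP16 expression switched on by copper sulfate through the metallothionein promoter; nearly all actives have a fitted effect of over 50% in size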
DT40 TDP1 no CPT – qHTS for Inhibitors of human tyrosyl-DNA phosphodiesterase 1 (TDP1): qHTS in cells in absence of CPT. AID 686978, 2013. 15% of 420,000 active. DT40 Tdp1-/- hTDP1 cells, no CPT, ATP luminescence, 48 h. Potency, µM (titrated, usually from 46.2 µM), without a hit: at the top dose activity change, negative = growth inhibition, usual class: inhibitors; also: nearly all actives have a fitted effect of over 55% in size
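Compound effects on proliferation are scored in DT40 Tdp1-/-;hTDP1 cells in the absence of CPT. ATP levels (CellTiter-Glo luminescence) are recorded after a ≥48 hr, 37 °C incubation.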
RORg inh – ROR gamma (mouse) transcription inhibition | P51450 | Drosophila S2 Gal4-RORgamma UAS-luciferase reporter, 20 h | Potency, µM (highest dose often 53.6 µM), for inactives: at the highest dose activity change, negative = inhibition, hits mostly inhibitors | 5.4% of 310,000 active | AID 2551; also: nearly all actives have a fitted effect of over 60% in size
Target sequence (P51450 whole entry, looked up, the tested form may be a part): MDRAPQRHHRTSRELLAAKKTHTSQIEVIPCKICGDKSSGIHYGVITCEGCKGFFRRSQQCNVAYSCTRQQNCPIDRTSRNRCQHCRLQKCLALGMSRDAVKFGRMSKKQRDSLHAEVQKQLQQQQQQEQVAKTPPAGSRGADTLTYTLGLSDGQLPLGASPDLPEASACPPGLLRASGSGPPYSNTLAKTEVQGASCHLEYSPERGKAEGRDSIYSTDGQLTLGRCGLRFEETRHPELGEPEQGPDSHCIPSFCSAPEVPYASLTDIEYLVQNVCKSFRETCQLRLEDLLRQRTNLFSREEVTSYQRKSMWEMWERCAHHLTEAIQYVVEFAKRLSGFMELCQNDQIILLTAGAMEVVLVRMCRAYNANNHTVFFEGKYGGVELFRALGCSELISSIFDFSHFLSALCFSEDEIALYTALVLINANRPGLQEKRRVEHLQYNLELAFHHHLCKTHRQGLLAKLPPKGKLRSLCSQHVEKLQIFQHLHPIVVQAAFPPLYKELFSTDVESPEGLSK
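In this cell-based reporter format, copper sulfate (700 uM final) drives Gal4–ROR gamma fusion expression from a metallothionein promoter in Drosophila Schneider cells; compounds preincubated 1 hr, reporter read after 20 hr at ambient temperature.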
TDP1 inh – blocks human tyrosyl-DNA phosphodiesterase 1; Q9NUW8; recombinant TDP1, AlphaScreen DNA substrate cleavage; Potency, µM (doses to about 130 µM), inactives show at the highest dose activity change, negative = inhibition, actives largely listed as inhibitors; 0.28% of 350,000 active; also: nearly all actives have a fitted effect of over 40% in size
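AlphaScreen read-out: signal falls as enzyme removes the 3' tyrosine-FITC from a 5'-biotinylated DNA oligo (15 nM, 5 min, RT). Enzyme was E. coli-made recombinant Tdp1 at 1 nM, exposed to compound for 15 min beforehand; beads 10 ug/ml, 10 min.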
Active calls of the source: *; ? = inconclusive; / = no result shown; [ ] = another dose, or the depositor's remark. Only some compounds are listed: those with a hit (about 19% of all), similar ones and a draw of the others. Calls follow the shape of the dose curve; as a rule, active = well fitted curve in the direction sought with a large enough effect; inconclusive = small, poorly fitted or top-dose-only effect, or another doubt; inactive = no such curve, though single readings can be large; an effect the other way counts as inactive or inconclusive. % is scaled to controls: 0 for no effect and ±100 for the full control effect; potency is read from the fitted curve at half-maximal effect.

SMILES	TDP1 cell CPT	VP16 counter	DT40 TDP1 no CPT	RORg inh	TDP1 inh
Cc1ccc(NC(=O)Cn2c(=O)n(Cc3ccco3)c(=O)c3ccc(C(=O)NC4CCCC4)cc32)c(C)c1	16µM*	/	16µM*	/	-7%
O=C(COc1cccc2cccnc12)Nc1nccs1	-21%	18µM*	-13%	?	-10%
CCCOc1ccc(Cn2cnc3ccccc32)cc1	?	?	13µM*	16µM*	7%
CC1=C(C(=O)N2CCOCC2)CC(CC(=O)NC(c2ccccc2)c2ccccc2)C(=O)N1Cc1ccc(C(C)(C)C)cc1 (stereo not given)	?	/	16µM*	/	/
CCc1ccc(-n2c(=O)c3cccnc3n2CC(=O)N(CC)c2cccc(C)c2)cc1	23µM*	/	13µM*	/	0%
Cc1cc(C(=O)Nc2ccc(Cl)cc2)c2c(C)nn(-c3ccccc3)c2n1	9.2µM*	/	?	/	1%
O=C(Nc1nc(-c2ccccc2)cs1)C1CCCCN1S(=O)(=O)c1ccccc1 (stereo not given)	26µM*	?	23µM*	?	10%
COCOc1ccc(/C=C2/Oc3cc(OCOC)cc(OCOC)c3C2=O)c(OCOC)c1	13µM*	/	23µM*	/	/
NC(c1csc(Nc2nncc3ccccc23)n1)c1ccccc1Cl (stereo not given)	29µM*	/	15µM*	/	/
Cn1c(=O)c2c(nc(SCc3nc(N)nc(N4CCCCC4)n3)n2C)n(C)c1=O	21µM*	-7%	23µM*	-23%	-3%
COc1ccc(-c2cccc(NS(=O)(=O)c3cc(C)ccc3OC)c2)nn1	16µM*	/	23µM*	/	5%
Cc1cccnc1NC(=O)c1ccc(S(=O)(=O)N2CCCCCC2)cc1	-10%	/	-9%	/	0%
O=C(c1cccs1)N1CCN(C(=O)c2cccs2)C1=S	5.8µM*	/	5.8µM*	/	/
Cc1ccc(N2CCC3CC2c2cc(-c4ccc(C(F)(F)F)cc4)ccc23)cc1 (stereo not given)	?	/	16µM*	/	/
CCOc1ccccc1NC(=O)CCCc1nc2ccccc2c(=O)[nH]1	-16%	3%	?	-12%	5%
O=C(Nc1ccsc1C(=O)O)c1cccc(Oc2ccccc2)c1	?	?	-15%	?	/
COc1ccc(-c2ccc(-c3noc(-c4cccc(OC)c4)n3)c(OC)n2)cc1	-23%	?	-25%	0.35µM*	-6%
O=C(Nc1ccccc1)C1CCN(S(=O)(=O)c2ccc3c(c2)CCCN3C(=O)C2CCC2)CC1	?	/	?	/	7%
Cc1cccc(N=C2NN=C(c3ccccc3F)CS2)c1C	-27%	?	?	?	2%
CC1CN(S(=O)(=O)c2cccc(C(=O)OCC(=O)N3CCCCCC3)c2)CC(C)O1 (stereo not given)	0%	/	-21%	/	0%
CC(=O)Nc1ccc(SCC(=O)NC(=O)c2ccccc2Br)cc1	-24%	/	0%	/	1%
CCOC(=O)c1cc(S(=O)(=O)N2CCCC2)cn1C	-3%	3%	-22%	-15%	3%
Cc1cc(N)cc(C)c1-c1c(Br)cc(N)cc1Br	13µM*	/	18µM*	/	/
COc1ccc2c(c1)c1c(c(=O)n(Cc3ccccc3)c(=O)n1CC(=O)NCc1ccccc1)n2C	-13%	/	-11%	/	3%
CCC1CCc2sc(C(=O)NC3CCN(Cc4ccccc4)CC3)cc2C1 (stereo not given)	21µM*	/	13µM*	/	8%[0.505 µM]
SMILES	TDP1 cell CPT	VP16 counter	DT40 TDP1 no CPT	RORg inh	TDP1 inh
O=C(CSc1nc2ccccc2c(=O)n1Cc1ccco1)c1ccc(F)cc1	12µM*	?	23µM*	0%[10 µM]	-1%
COc1ccc2cc3cc(C(=O)NCC4COc5ccccc5O4)oc3nc2c1 (stereo not given)	?	-3%	16µM*	45%	3%
COCc1cc(C)nc(SCC(=O)Nc2ccccc2C)c1C#N	7.3µM*	-6%	5.8µM*	-3%	-2%
O=C(CN(CC1CCCO1)C(=O)CCC(=O)Nc1ccccn1)NCC1CCCO1 (stereo not given)	4%	/	-22%	-14%[0.365 µM]	6%
C#CCN(C[C@@H]1[C@@H](OC(=O)NCc2ccco2)[C@@H](OC(=O)NCc2ccco2)Cn2c(=O)ccc(=O)n21)S(=O)(=O)c1ccc(C)cc1	4.6µM*	/	4.6µM*	/	/
c1ccc(Oc2ccccc2-c2cc(NCCc3cccnc3)n3nccc3n2)cc1	18µM*	/	?	/	/
Cc1noc(C)c1S(=O)(=O)N(C)C[C@H]1Oc2c(NC(=O)Nc3ccc(C(F)(F)F)cc3)cccc2C(=O)N([C@H](C)CO)C[C@@H]1C	-106%	/	23µM*	/	0%
COc1cc(C(=O)Nc2c(C)cc(C)cc2C)c(-n2cnnn2)cc1OC	-22%	-2%	-17%	1%	3%
COc1ccc(-c2cc(C(=O)N/N=C/c3cccnc3)c3ccccc3n2)cc1	9.2µM*	-11%	?	-36%	4%
CCOc1ccc(CCNC(=O)c2c(C)oc3ncn(CC(C)C)c(=O)c23)cc1OCC	-28%	/	?	/	-3%
O=C1N[C@@H](Cc2c[nH]c3ccccc23)COC(=O)[C@H](Cc2ccc(F)cc2)C/C=C\C[C@H]1CC(=O)N(CCO)Cc1ccccc1	13µM*	/	16µM*	/	2%
CC(=O)Nc1ccc(S(=O)(=O)N[C@H](C(=O)O)C(C)C)cc1	-1%	-8%	-29%	-8%	-2%
CC(=O)N1c2ccc(S(=O)(=O)N3CCC(C(=O)Nc4cc(C)cc(C)c4)CC3)cc2CC1C (stereo not given)	?	2%	?	31%	3%
COc1ccc(C(=O)c2ccc(CC#N)s2)cc1	?	19%	?	4%	89µM*
COc1ccc(NC(=O)CN(c2ccccc2F)S(=O)(=O)c2ccc(C)cc2)c(OC)c1	16µM*	-10%	15µM*	3%	7%
Cc1n[nH]c(C)c1S(=O)(=O)N1CCC(C(=O)O)CC1	1%	-9%	-8%	-14%	0%
COc1cc(C(=O)Nc2ccc(N(C)C)cc2)cc(OC)c1OC	21µM*	3%	?	?	7%
O=C(NCc1ccc(F)cc1)C1(c2cccs2)CCOCC1	-21%	4%	-22%	4%	3%
Cc1ccc2cc(CCNC(=O)CC(C)C)c(=O)[nH]c2c1	-13%	-4%	4%	-5%	0%
CCn1c(=O)c(C(=O)NCCCc2ccccc2)c(O)c2ccccc21	-23%	?	?	?	56µM*
O=C(NCc1cccs1)c1nc2c(nnn2Cc2ccccc2Cl)c(=O)[nH]1	4.1µM*	2.8µM*	2.6µM*	10µM*	19%[56.1 µM]
O=C(Nc1nc(-c2ccccc2)cs1)C1CCCN(S(=O)(=O)c2cccc([N+](=O)[O-])c2)C1 (stereo not given)	21µM*	-3%	?	0%	6%
